Inconclusive results are not listed. Entries that show only a call come without a potency. The source made the active and inactive calls. Calls come from the whole dose curve; as a rule, active = well fitted cell-killing curve with a large enough effect in the repeat runs; inconclusive = weak or mixed curves, or effect the other way; inactive = no such curve, though single readings can be large or run the other way.
Potency is the fitted concentration of half-maximal effect.

The nature of the assay: Caspase-3/7 induction in CHO-K1 cells by small molecules, qHTS cell viability counter screen (AID 1346979). Note: nearly all actives have a fitted effect of over 35% in size. Particulars: CellTiter-Fluor fluorescence, 17 h; series mostly up to 92.4 µM. The source says:
National Center for Advancing Translational Sciences [NCATS]
NIH Chemical Genomics Center [NCGC]
U.S. Environmental Protection Agency [EPA]
National Institutes of Environmental Health Sciences [NIEHS]
National Toxicology Program [NTP]
U.S. Food and Drug Administration [FDA]
Apoptosis is a process of programmed cell death and plays a central role in the development of multicellular organisms. It is a highly regulated process and induces cell death by activating caspases, which are the members of cysteine aspartic acid-specific protease (caspase) family. Caspases involved in apoptosis are classified by their mechanism of action as initiator caspases (caspase-2, -8, -9 and -10) and executioner caspases (caspase-3, -6, and -7). Inhibition of apoptosis results in number of cancers, autoimmune diseases, inflammatory diseases and viral infection. To identify small molecule compounds that induce apoptosis, a homogeneous, luminescent Caspase-Glo 3/7 assay was used. Wild type CHO-K1 cells were used to screen Tox21 libraries for identifying caspase-3/7 activity inducers. Also cytotoxicity of the compounds was tested in parallel by measuring the cell viability using CellTiter-Fluor assay system in the same wells.
Tox21 Assay Protocol Summary:
CHO-K1 cells were dispensed at 1,500 per well in 5uL of culture medium into white solid bottom 1536-well plates (Corning Life Sciences, Corning, NY) using a Multidrop Combi (Thermo Scientific, Waltham, MA) dispenser. The assay plates were incubated at 37 C and 5% CO2 for 5hr, and then 23nL of compounds dissolved in DMSO and positive control were transferred using a Pintool station (Wako, San Diego, CA). The assay plates were incubated at 37C and 5% CO2 for 17hr. For cytotoxicity read, after 16hr incubation at 37C, 1uL CellTiter-Fluor reagent (Promega Corporation, Madison, WI) was added to each well of the assay plates using Flying Reagent Dispenser (FRD, Aurora Discovery, San Diego, CA). After 1hr incubation at 37C and 5% CO2, the fluorescence signal was quantified using a ViewLux plate reader (PerkinElmer, Shelton, CT).
For orientation: qHTS replaces the single test concentration by a dilution series.
As to `O=Cc1ccccc1`, the Potency result is “inactive”.
On to `CNN`, for which the Potency entry is “inactive”.
As to `CC1CN1` (stereo not given), the Potency result is “inactive”.
For the compound `C=C(C)C(=O)[O][Sn]([CH2]CCC)([CH2]CCC)[CH2]CCC`, the Potency was 0.306 µM (active).
In the case of `O=C(Cl)c1ccccc1F`, the Potency entry was “inactive”.
Turning to `c1ccc(N=NNc2ccccc2)cc1`, the Potency is 56.4 µM (active).
As for `O.O.O.O.O.O.O=S(=O)([O-])[O-].[Ni+2]`, the entry is “inactive”.
`Nc1nc(N)nc(Cl)n1`: the Potency entry was “inactive”.
As for `N#Cc1ccc(N(CC(N)=O)CC(F)(F)F)cc1C(F)(F)F`, the Potency entry is “inactive”.
Consider `ClSC(Cl)(Cl)Cl`, for which the Potency entry is “inactive”.
As to `CC(C)NCC(O)c1ccccc1Cl` (stereo not given), the Potency entry is “inactive”.
On to `CSC1=N[C@@](C)(c2ccccc2)C(=O)N1Nc1ccccc1`, for which the Potency is 8.63 µM (active).
Turning to `Nc1cc(Cl)ccc1Cl`, the Potency result was “inactive”.
Under `CCC(C)Br` (stereo not given) stands “inactive”; under `CCOP(=S)(OCC)Oc1cc(C)nc(N(CC)CC)n1`, “inactive”; under `O=C(N[C@H]1N=C(c2ccccc2F)c2cccc3c2N(CC3)C1=O)c1cc2ccccc2[nH]1`, “inactive”.
As for `CC(O)C(=O)[O][Hg][c]1ccccc1` (stereo not given), the figure is 1.09 µM (active); as for `Cc1ccn2nc(S(=O)(=O)Nc3c(F)cccc3F)nc2n1`, “inactive”.
In the case of `Oc1ccc(Cl)c(Cl)c1`, the Potency is 67.5 µM (active).
`COc1c2c(cc3c1OCO3)CCN(C)C2`: the Potency result is “inactive”.
For the compound `CCN(CC)Cc1nccn1-c1ccc([N+](=O)[O-])cc1C(=O)c1ccccc1Cl`, the Potency entry is “inactive”.
Under `COc1nc(C)nc(NC(=O)NS(=O)(=O)c2ccccc2Cl)n1` stands “inactive”; under `CCCCON=O`, “inactive”.
Consider `CC(C)[C@@H](Nc1ccc(C(F)(F)F)cc1Cl)C(=O)OC(C#N)c1cccc(Oc2ccccc2)c1` (stereo not given in full), for which the Potency result was “inactive”.
Under `C1=CCC=C1` stands “inactive”.
For the compound `CCCCc1ccccc1`, the Potency result is “inactive”.
Take `O=[N+]([O-])C(Br)Br`: the Potency entry was “inactive”.
For `c1ccc2nc(N3CCNCC3)ccc2c1`, the Potency result was “inactive”.
Turning to `CCNS(=O)(=O)C(F)(F)C(F)(F)C(F)(F)C(F)(F)C(F)(F)C(F)(F)C(F)(F)C(F)(F)F`, the Potency entry is “inactive”.
For the compound `COC(=O)C(C)N(C(=O)c1ccco1)c1c(C)cccc1C` (stereo not given), the Potency result was “inactive”.
Turning to `Cc1ccc(C)c2ccccc12`, the Potency entry was “inactive”.
As for `O=[N+]([O-])c1cccc2cccc([N+](=O)[O-])c12`, the entry is “inactive”.
`O=[N+]([O-])c1ccc(Cl)c(Cl)c1Cl`: the Potency entry was “inactive”.
Turning to `C=CCBr`, the Potency result is “inactive”.
In the case of `Clc1ccc(C2(Cn3cncn3)OCCO2)c(Cl)c1`, the Potency entry is “inactive”.
`CC(C)C(Nc1ccc(C(F)(F)F)cc1Cl)C(=O)OC(C#N)c1cccc(Oc2ccccc2)c1` (stereo not given): the Potency entry was “inactive”.
For `NC(=O)C(Cl)Cl`, the Potency entry is “inactive”.
Turning to `CCCC[N+]1(C)CCCC1` (tested in a mixture with another compound), the Potency was 61.9 µM (active).
With `Brc1cccc(-c2ccccc2)c1`, the Potency result was “inactive”.
As for `CN(C)c1ccc(N)cc1`, the Potency is 42.2 µM (active).

The values are drawn from PubChem BioAssay (Tox21).
